Data on ten compounds can be found in PubChem BioAssay (NCI).

Test systems include SK-MEL-2 melanoma; EKVX NSCLC; SN12C renal; UO-31 renal; TK-10 renal; ACHN renal; CAKI-1 renal; A498 renal; CCRF-CEM leukemia; MOLT-4 leukemia.
What all share (experiment): NCI-60 one-dose screen, 48 h (100 = growth as untreated, 0 = no growth, -100 = all killed)
What all share (conditions): 10 µM unless noted

“And” between values parts separate entries of the source, which are not always exact repeats. Equal entries are not always repeated. Compounds without any hit were thinned out: in the full panel of roughly 83,000, 20% have a hit.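 Single-concentration screen, 48 h exposure, 96-well plates. Endpoint: percent growth. Below 10 = active.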 Unmarked numbers belong to inactive results. The source made the active and inactive calls.

For `COc1ccc(NC(=O)NN2C(=O)c3ccccc3N(C)C2c2ccc(OC)cc2)cc1` (stereo not given), the growth is 95.3% with SK-MEL-2 melanoma; 100% in the assay on EKVX NSCLC; 103% in the assay with SN12C renal; 75.3% in the assay on UO-31 renal; 97.2% in the assay with TK-10 renal; 106% in the assay on ACHN renal. For the same compound, the growth with CAKI-1 renal is 92.7%; in the assay on A498 renal it was 108%; with CCRF-CEM leukemia, 98.7%; in the assay with MOLT-4 leukemia it was 96.4%.

For the compound `COc1ccc2[nH]c(=O)cc(-n3ncc(C(=O)/C=C/c4cc(OC)c(OC)c(OC)c4)c3C)c2c1`, the growth in the assay with SK-MEL-2 melanoma is -28.3% (active); in the assay on EKVX NSCLC, 11%; in the assay on SN12C renal it was 7.21% (active); in the assay on UO-31 renal, -36.2% (active); with TK-10 renal it was 40.9%; in the assay with ACHN renal, -14.9% (active). Besides, the growth is 14.6% in the assay with CAKI-1 renal, 0.493% (active) in the assay on A498 renal, -20.4% (active) in the assay on CCRF-CEM leukemia and -7.45% (active) in the assay on MOLT-4 leukemia.

On to `Cc1ccc(Cl)cc1NC(=O)Nc1nc2ccc([N+](=O)[O-])cc2s1`, for which the growth in the assay with SK-MEL-2 melanoma is -47.1% (active); in the assay on EKVX NSCLC it was -0.784% (active); with SN12C renal it was -25.7% (active); in the assay on UO-31 renal, -16.3% (active); with TK-10 renal, 2.13% (active); with ACHN renal it was -19.8% (active). Further, the growth in the assay with CAKI-1 renal is -26% (active); in the assay on A498 renal it was -21.7% (active); in the assay with CCRF-CEM leukemia it was 3.14% (active); in the assay with MOLT-4 leukemia it was 6.23% (active).

Turning to `COC(=O)c1cc(C(=O)C(Br)Br)n2c1ccc1c3ccccc3ccc12`, the growth was 104% in the assay with SK-MEL-2 melanoma; 43.3% with EKVX NSCLC; 53.3% in the assay on SN12C renal; 37.8% in the assay with UO-31 renal; 65.3% in the assay on TK-10 renal; 36.2% in the assay on ACHN renal. Besides, the growth in the assay with CAKI-1 renal was 58.3%; in the assay with A498 renal it was 121%; in the assay with CCRF-CEM leukemia, 35.6%; in the assay with MOLT-4 leukemia, 22.9%.

For `CC(C)(C)c1ccc(OCc2nc3ccccc3n2-c2cccc(N)c2)cc1`, the growth with SK-MEL-2 melanoma is 62.8% and 109%; in the assay with EKVX NSCLC, 45.5% and 96.8%; in the assay with SN12C renal, 79.2% and 106%; with UO-31 renal, 43.4% and 83.6%; in the assay on TK-10 renal it was 93.3% and 111%; in the assay on ACHN renal it was 70.2% and 112%. The growth in the assay on CAKI-1 renal was 44.4% and 95.6%; in the assay on A498 renal it was 142% and 126%; with CCRF-CEM leukemia, 46% and 96.1%; in the assay on MOLT-4 leukemia, 25.4% and 90.9%.

In the case of `COc1ccc(-c2nc3ccccc3n2CC(=O)N=Nc2c(O)[nH]c3ccc(Br)cc23)cc1`, the growth with SK-MEL-2 melanoma is 85.4%; in the assay with EKVX NSCLC, 85%; with SN12C renal, 97%; with UO-31 renal, 66.7%; in the assay on TK-10 renal, 94.8%; with ACHN renal it was 87.8%. Further, the growth in the assay with CAKI-1 renal is 74.9%; in the assay with A498 renal it was 139%; in the assay with CCRF-CEM leukemia, 67.2%; in the assay with MOLT-4 leukemia it was 37.2%.

Consider `CC1=C(C)C(=O)C(NCCN2CCOCC2)=C(Br)C1=O`, for which the growth is 68.9% in the assay with SK-MEL-2 melanoma; 46.4% in the assay on EKVX NSCLC; 52% in the assay on SN12C renal; 44.7% in the assay on UO-31 renal; 150% in the assay on TK-10 renal; 62.3% in the assay on ACHN renal. The growth in the assay with CAKI-1 renal was 45.3%; with A498 renal, 124%; with CCRF-CEM leukemia, -21% (active); in the assay on MOLT-4 leukemia, 0.284% (active).

Turning to `COc1ccc2[nH]c(O)c(N=Nc3nc(-c4ccc(Cl)cc4)cs3)c2c1`, the growth in the assay on SK-MEL-2 melanoma is 14%; in the assay on EKVX NSCLC, -3.25% (active); in the assay with SN12C renal it was -69.2% (active); in the assay on UO-31 renal, -61.4% (active); in the assay on TK-10 renal, 7.57% (active); in the assay with ACHN renal, -79.1% (active). Further, the growth in the assay on CAKI-1 renal was -37.6% (active); in the assay on A498 renal, -89.7% (active); in the assay on CCRF-CEM leukemia it was 15.7%; in the assay with MOLT-4 leukemia it was -16.5% (active).

On to `COc1cccc2nc(Nc3cccc(NC(=O)c4ccc(CN5CCN(C)CC5)c(C(F)(F)F)c4)c3)ccc12`, for which the growth in the assay on SK-MEL-2 melanoma is -87.8% (active); with EKVX NSCLC, -96.2% (active); in the assay on SN12C renal, -90.5% (active); in the assay with UO-31 renal it was -88.6% (active); in the assay on TK-10 renal, -93.1% (active); in the assay on ACHN renal it was -100% (active). The growth with CAKI-1 renal is -100% (active); in the assay with A498 renal, -94.9% (active); in the assay on CCRF-CEM leukemia, -44.4% (active); in the assay on MOLT-4 leukemia, -38.5% (active).

Take `CC1=C(C(=O)Nc2ccccc2)C(c2cccc(Cl)c2Cl)n2c(nc3ccccc32)N1` (stereo not given): the growth with SK-MEL-2 melanoma was 75.2%; with EKVX NSCLC, 46.3%; in the assay with SN12C renal it was 53.4%; in the assay with UO-31 renal, 33.7%; in the assay with TK-10 renal it was 57.8%; in the assay with ACHN renal, 42.5%. Also, the growth is 36.4% in the assay on CAKI-1 renal, 35% in the assay on A498 renal, 29.8% in the assay with CCRF-CEM leukemia and 7.7% (active) with MOLT-4 leukemia.
